The values that follow come from article doi:10.1101/2024.03.05.583629.

One test deals with pT7_6His-AlfaTag-HOXD13 (human, UniProt P35453 263-343). As to the kind of experiment: PADIT-seq. The settings on record: dsDNA, one strand shown.
The next test concerns the target pT7_6His-AlfaTag-ZIF268 (human, UniProt P18146 335-423). As to the kind of experiment: PADIT-seq. The settings on record: dsDNA, one strand shown.

Sequence of pT7_6His-AlfaTag-HOXD13 (P35453 263-343): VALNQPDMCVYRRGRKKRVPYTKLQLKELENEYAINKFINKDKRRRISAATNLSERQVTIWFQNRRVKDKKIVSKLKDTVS

Consider “CTCGAGGATATCAAGATCTGGCCTCGGCGAATTAAAAGGAACCTCTAGCTAGCCGACTCACTATAGGGATAATCGCCCTGAGCAAAGACC”, for which the values for the binding signal in the test with pT7_6His-AlfaTag-HOXD13 and with pT7_6His-AlfaTag-ZIF268 were 1.47 ± 0.0704 log2FC and 0.0118 ± 0.0724 log2FC, respectively.
The matching figures for “CTCGAGGATATCAAGATCTGGCCTCGGCCTTTTAGAGGGAACCTCTAGCTAGCCGACTCACTATAGGGATAATCGCCCTGAGCAAAGACC”: 1.1 ± 0.092 log2FC and 0.0179 ± 0.0928 log2FC.
On the same counts, the results for “CTCGAGGATATCAAGATCTGGCCTCGGCACAGTAAAAGGAACCTCTAGCTAGCCGACTCACTATAGGGATAATCGCCCTGAGCAAAGACC” are 1.94 ± 0.076 log2FC and 0.04 ± 0.0816 log2FC.
On the same counts, the results for “CTCGAGGATATCAAGATCTGGCCTCGGCAGATTAAAAGGAACCTCTAGCTAGCCGACTCACTATAGGGATAATCGCCCTGAGCAAAGACC” are 1.14 ± 0.0686 log2FC and 0.0127 ± 0.0692 log2FC.
For “CTCGAGGATATCAAGATCTGGCCTCGGCCTTTTAGTGGGAACCTCTAGCTAGCCGACTCACTATAGGGATAATCGCCCTGAGCAAAGACC”, the figures for the binding signal with pT7_6His-AlfaTag-HOXD13 and in the test with pT7_6His-AlfaTag-ZIF268 were 1.46 ± 0.0766 log2FC and 0.00894 ± 0.0794 log2FC, respectively.
The matching figures for “CTCGAGGATATCAAGATCTGGCCTCGGCGGGTTAAAAGGAACCTCTAGCTAGCCGACTCACTATAGGGATAATCGCCCTGAGCAAAGACC”: 0.632 ± 0.0825 log2FC and 0.0267 ± 0.0801 log2FC.
As for “CTCGAGGATATCAAGATCTGGCCTCGGCGTTTTAGCCGGAACCTCTAGCTAGCCGACTCACTATAGGGATAATCGCCCTGAGCAAAGACC”, the binding signal is -0.579 ± 0.147 log2FC with pT7_6His-AlfaTag-HOXD13 and 0.0458 ± 0.125 log2FC with pT7_6His-AlfaTag-ZIF268.
The matching figures for “CTCGAGGATATCAAGATCTGGCCTCGGCCAGATAAAAGGAACCTCTAGCTAGCCGACTCACTATAGGGATAATCGCCCTGAGCAAAGACC”: 0.383 ± 0.117 log2FC and 0.0449 ± 0.11 log2FC.
On the same counts, the results for “CTCGAGGATATCAAGATCTGGCCTCGGCGCGCAGGCGGGAACCTCTAGCTAGCCGACTCACTATAGGGATAATCGCCCTGAGCAAAGACC” are -1.07 ± 0.126 log2FC and 0.339 ± 0.0965 log2FC.
On the same counts, the results for “CTCGAGGATATCAAGATCTGGCCTCGGCCTTTGGGCGGGAACCTCTAGCTAGCCGACTCACTATAGGGATAATCGCCCTGAGCAAAGACC” are -0.932 ± 0.115 log2FC and 0.262 ± 0.0913 log2FC.
For the sequence “CTCGAGGATATCAAGATCTGGCCTCGGCAGGTTAAAAGGAACCTCTAGCTAGCCGACTCACTATAGGGATAATCGCCCTGAGCAAAGACC”, the binding signal came to 0.752 ± 0.0728 log2FC with pT7_6His-AlfaTag-HOXD13 and 0.0674 ± 0.0711 log2FC with pT7_6His-AlfaTag-ZIF268.
For the sequence “CTCGAGGATATCAAGATCTGGCCTCGGCTAATGGGCGGGAACCTCTAGCTAGCCGACTCACTATAGGGATAATCGCCCTGAGCAAAGACC”, the binding signal with pT7_6His-AlfaTag-HOXD13 was found to be 0.254 ± 0.0964 log2FC; with pT7_6His-AlfaTag-ZIF268, 0.0526 ± 0.0899 log2FC.
On the same counts, the results for “CTCGAGGATATCAAGATCTGGCCTCGGCTCATGGGCGGGAACCTCTAGCTAGCCGACTCACTATAGGGATAATCGCCCTGAGCAAAGACC” are -1.04 ± 0.124 log2FC and 0.0784 ± 0.105 log2FC.
On the same counts, the results for “CTCGAGGATATCAAGATCTGGCCTCGGCATTTTACGGGGAACCTCTAGCTAGCCGACTCACTATAGGGATAATCGCCCTGAGCAAAGACC” are 3.18 ± 0.0854 log2FC and 0.0766 ± 0.0939 log2FC.
The matching figures for “CTCGAGGATATCAAGATCTGGCCTCGGCCTTTTACGGGGAACCTCTAGCTAGCCGACTCACTATAGGGATAATCGCCCTGAGCAAAGACC”: 3.14 ± 0.0784 log2FC and 0.0515 ± 0.0862 log2FC.
For “CTCGAGGATATCAAGATCTGGCCTCGGCGCGGGGGCGGGAACCTCTAGCTAGCCGACTCACTATAGGGATAATCGCCCTGAGCAAAGACC”, the results for the binding signal in the test with pT7_6His-AlfaTag-HOXD13 and with pT7_6His-AlfaTag-ZIF268 were -0.903 ± 0.133 log2FC and 3.63 ± 0.0947 log2FC, respectively.
On the same counts, the results for “CTCGAGGATATCAAGATCTGGCCTCGGCCGCTTGCGCGGAACCTCTAGCTAGCCGACTCACTATAGGGATAATCGCCCTGAGCAAAGACC” are -0.985 ± 0.131 log2FC and 0.0632 ± 0.103 log2FC.
“CTCGAGGATATCAAGATCTGGCCTCGGCGCGTGGAGTGGAACCTCTAGCTAGCCGACTCACTATAGGGATAATCGCCCTGAGCAAAGACC”: the values for the binding signal with pT7_6His-AlfaTag-HOXD13 and with pT7_6His-AlfaTag-ZIF268 were -0.822 ± 0.144 log2FC and 0.252 ± 0.117 log2FC, respectively.
Take “CTCGAGGATATCAAGATCTGGCCTCGGCGCGTGGTAAGGAACCTCTAGCTAGCCGACTCACTATAGGGATAATCGCCCTGAGCAAAGACC”: the binding signal with pT7_6His-AlfaTag-HOXD13 was -0.999 ± 0.124 log2FC; with pT7_6His-AlfaTag-ZIF268, 0.49 ± 0.0946 log2FC.
On the same counts, the results for “CTCGAGGATATCAAGATCTGGCCTCGGCCGCCCACTAGGAACCTCTAGCTAGCCGACTCACTATAGGGATAATCGCCCTGAGCAAAGACC” are -0.944 ± 0.114 log2FC and 0.246 ± 0.0891 log2FC.
On to “CTCGAGGATATCAAGATCTGGCCTCGGCTAGTGGGCGGGAACCTCTAGCTAGCCGACTCACTATAGGGATAATCGCCCTGAGCAAAGACC”, for which the binding signal with pT7_6His-AlfaTag-HOXD13 is -0.725 ± 0.112 log2FC; with pT7_6His-AlfaTag-ZIF268, 1.78 ± 0.084 log2FC.
In the case of “CTCGAGGATATCAAGATCTGGCCTCGGCGCGTGGTTAGGAACCTCTAGCTAGCCGACTCACTATAGGGATAATCGCCCTGAGCAAAGACC”, the values for the binding signal in the test with pT7_6His-AlfaTag-HOXD13 and with pT7_6His-AlfaTag-ZIF268 were -0.958 ± 0.117 log2FC and 0.357 ± 0.094 log2FC, respectively.
The matching figures for “CTCGAGGATATCAAGATCTGGCCTCGGCTTATTAAAAGGAACCTCTAGCTAGCCGACTCACTATAGGGATAATCGCCCTGAGCAAAGACC”: 3.06 ± 0.0807 log2FC and 0.0487 ± 0.0902 log2FC.
The matching figures for “CTCGAGGATATCAAGATCTGGCCTCGGCAACCTAAAAGGAACCTCTAGCTAGCCGACTCACTATAGGGATAATCGCCCTGAGCAAAGACC”: -0.715 ± 0.12 log2FC and 0.113 ± 0.099 log2FC.
